According to PubChem BioAssay (Tox21):
Results filed as inconclusive are left out. Activity calls are given as the source filed them. Calls follow the shape of the dose curve; as a rule, active = well fitted curve in the direction sought with a large enough effect in the repeat runs; inconclusive = weak or mixed curves; inactive = no such curve, though single readings can be large; an effect the other way counts as inactive or inconclusive.

Key:
[1] = qHTS RealTime-Glo MT Cell Viability Assay in HepG2 cells - 40 hour (AID 1224870); also: nearly all actives have a fitted effect of over 50% in size
Outline: (§1)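 Real-time viability: cells seeded at 600 per well together with NanoLuc and cell-permeant prosubstrate, compounds added after 5 h incubation. Luminescence tracked at 0, 8, 16, 24, 32 and 40 h of exposure.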

[2] = qHTS RealTime-Glo MT Cell Viability Assay in HEK293 cells - 16 hour (AID 1224872); also: top concentration of the series differs between compounds; nearly all actives have a fitted effect of over 50% in size
Outline: (§2)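 Assay medium contained NanoLuc luciferase plus cell-permeant prosubstrate, added with HEK293 cells at 600 cells/well. After 5 h at 37 C/5% CO2 compounds were added; plates stayed at 37 C for 40 h with serial luminescence reads.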

[3] = qHTS RealTime-Glo MT Cell Viability Assay in HepG2 cells - 8 hour (AID 1224873); also: nearly all actives have a fitted effect of over 55% in size
Outline: as §1

[4] = qHTS RealTime-Glo MT Cell Viability Assay in HEK293 cells - 40 hour (AID 1224874); settings: RealTime-Glo luminescence; max response: active compounds read low; also: nearly all actives have a fitted effect of over 50% in size
Outline: (§3)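 Kinetic, non-lysing viability readout. Seed HEK293 (600/well) with reagent, incubate 5 h at 37 C/5% CO2, pin 23 nL compound in DMSO, incubate at 37 C, read luminescence at 0, 8, 16, 24, 32, 40 h.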

[5] = A CellTox Green Cytotoxicity Assay to monitor cytotoxicity in HEK293 cells - 24 hour (AID 1224875); also: nearly all actives have a fitted effect of over 45% in size; also: potency is read from the fitted curve at half-maximal effect
Outline: (§4)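 Real-time, in one plate: 600 HEK293 cells/well with dead-cell DNA dye, pinned compound after 5 h, 37 C incubation over 40 h; viable cells give no appreciable fluorescence.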

[6] = A CellTox Green Cytotoxicity Assay to monitor cytotoxicity in HepG2 cells - 16 hour (AID 1224876); also: nearly all actives have a fitted effect of over 45% in size; also: potency is read from the fitted curve at half-maximal effect
Outline: (§5)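 Cytotoxicity was tracked as dead-cell DNA fluorescence in HepG2 cells treated with test compounds at 37 C; each time-point value comes from one kinetic series spanning 0, 8, 16, 24, 32 and 40 h.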

[7] = qHTS RealTime-Glo MT Cell Viability Assay in HepG2 cells - 32 hour (AID 1224877); also: nearly all actives have a fitted effect of over 55% in size
Outline: (§6)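 qHTS, HepG2, 600 cells/well, RealTime-Glo (NanoLuc + prosubstrate) added with cells; 5 h preincubation; DMSO compound addition; 37 C; luminescence at 0/8/16/24/32/40 h.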

[8] = A CellTox Green Cytotoxicity Assay to monitor cytotoxicity in HepG2 cells - 24 hour (AID 1224878); also: nearly all actives have a fitted effect of over 45% in size; also: potency is read from the fitted curve at half-maximal effect
Outline: as §5

[9] = A CellTox Green Cytotoxicity Assay to monitor cytotoxicity in HepG2 cells - 40 hour (AID 1224879); also: nearly all actives have a fitted effect of over 40% in size; also: potency is read from the fitted curve at half-maximal effect
Outline: as §5

[10] = qHTS RealTime-Glo MT Cell Viability Assay in HEK293 cells - 0 hour (AID 1224880); also: top concentration of the series differs between compounds; nearly all actives have a fitted effect of over 45% in size
Outline: as §3

[11] = A CellTox Green Cytotoxicity Assay to monitor cytotoxicity in HEK293 cells - 32 hour (AID 1224881); also: nearly all actives have a fitted effect of over 40% in size; also: potency is read from the fitted curve at half-maximal effect
Outline: as §4

[12] = A CellTox Green Cytotoxicity Assay to monitor cytotoxicity in HepG2 cells - 0 hour (AID 1224882); also: nearly all actives have a fitted effect of over 35% in size; also: potency is read from the fitted curve at half-maximal effect
Outline: as §5

[13] = A CellTox Green Cytotoxicity Assay to monitor cytotoxicity in HepG2 cells - 32 hour (AID 1224883); also: nearly all actives have a fitted effect of over 50% in size; also: potency is read from the fitted curve at half-maximal effect
Outline: as §5

[14] = A CellTox Green Cytotoxicity Assay to monitor cytotoxicity in HEK293 cells - 8 hour (AID 1224884); also: nearly all actives have a fitted effect of over 35% in size; also: potency is read from the fitted curve at half-maximal effect
Outline: as §4

[15] = qHTS RealTime-Glo MT Cell Viability Assay in HepG2 cells - 16 hour (AID 1224885); also: nearly all actives have a fitted effect of over 50% in size
Outline: as §6

[16] = qHTS RealTime-Glo MT Cell Viability Assay in HEK293 cells - 24 hour (AID 1224886)
Outline: as §2

[17] = qHTS RealTime-Glo MT Cell Viability Assay in HEK293 cells - 8 hour (AID 1224887)
Outline: as §3

[18] = A CellTox Green Cytotoxicity Assay to monitor cytotoxicity in HEK293 cells - 16 hour (AID 1224888); also: nearly all actives have a fitted effect of over 35% in size; also: potency is read from the fitted curve at half-maximal effect
Outline: as §4

[19] = qHTS RealTime-Glo MT Cell Viability Assay in HepG2 cells - 0 hour (AID 1224889); also: nearly all actives have a fitted effect of over 50% in size
Outline: as §6

[20] = A CellTox Green Cytotoxicity Assay to monitor cytotoxicity in HEK293 cells - 40 hour (AID 1224871); also: nearly all actives have a fitted effect of over 45% in size; also: potency is read from the fitted curve at half-maximal effect
Outline: as §4
% is scaled to controls: 0 for no effect and ±100 for the full control effect.

CC(C)(C)c1cc(C=O)cc(C(C)(C)C)c1O
inactive: Potency [1] | Potency [2] | outcome [3] | max response [4] -0.177% | Potency [5] | Potency [6] | Potency [7] | Potency [8] | Potency [9] | Potency [10] | Potency [11] | Potency [12] | Potency [13] | Potency [14] | outcome [15] | Potency [16] | Potency [17] | Potency [18] | Potency [19]

CCC(C)CCCC(C)(C)O (configuration not stated)
inactive: Potency [1] | Potency [2] | outcome [3] | max response [4] 21.8% | Potency [5] | Potency [6] | Potency [7] | Potency [8] | Potency [9] | Potency [10] | Potency [11] | Potency [12] | Potency [13] | Potency [14] | outcome [15] | Potency [16] | Potency [17] | Potency [18] | Potency [19]

SCCOCCOCCS
inactive: Potency [1] | Potency [20] | max response [4] -3.19% | Potency [5] | Potency [6] | Potency [7] | Potency [8] | Potency [9] | Potency [10] | Potency [11] | Potency [13] | Potency [14] | outcome [15] | Potency [16] | Potency [18] | Potency [19]

CCCCCCCCCCCCSCCOCCO
inactive: Potency [1] | Potency [2] | outcome [3] | max response [4] -17.3% | Potency [5] | Potency [6] | Potency [7] | Potency [8] | Potency [9] | Potency [10] | Potency [11] | Potency [12] | Potency [13] | Potency [14] | outcome [15] | Potency [16] | Potency [17] | Potency [18] | Potency [19]

O=C(OCCCCCOC(=O)c1ccccc1)c1ccccc1
inactive: Potency [1] | Potency [20] | outcome [3] | Potency [5] | Potency [6] | Potency [7] | Potency [8] | Potency [9] | Potency [10] | Potency [11] | Potency [12] | Potency [13] | Potency [14] | outcome [15] | Potency [18] | Potency [19]

CC1(C)C(=O)NC(=O)N1CO
inactive: Potency [1] | Potency [2] | outcome [3] | max response [4] 9.14% | Potency [5] | Potency [6] | Potency [7] | Potency [8] | Potency [9] | Potency [10] | Potency [11] | Potency [12] | Potency [13] | Potency [14] | outcome [15] | Potency [16] | Potency [17] | Potency [18] | Potency [19]

FC(F)(Cl)C(F)(Cl)Cl
inactive: Potency [1] | Potency [20] | outcome [3] | Potency [5] | Potency [6] | Potency [7] | Potency [8] | Potency [9] | Potency [10] | Potency [11] | Potency [13] | Potency [14] | Potency [16] | Potency [17] | Potency [18] | Potency [19]

CCCCCCCCCCCCCCCCN
active: Potency [20] 12 µM | Potency [5] 10.7 µM | Potency [6] 23.9 µM | Potency [8] 21.3 µM | Potency [11] 16.9 µM | Potency [12] 21.3 µM | Potency [13] 23.9 µM | Potency [14] 19 µM
inactive: Potency [1] | Potency [7] | Potency [17] | Potency [19]

COc1ccc(C(=O)c2ccc(C)cc2)c(O)c1
inactive: Potency [1] | Potency [20] | outcome [3] | Potency [5] | Potency [6] | Potency [7] | Potency [8] | Potency [9] | Potency [10] | Potency [11] | Potency [12] | Potency [13] | Potency [14] | outcome [15] | Potency [18] | Potency [19]

Cc1c(N=C=O)cccc1N=C=O
inactive: Potency [1] | Potency [20] | max response [4] 2.75% | Potency [5] | Potency [6] | Potency [7] | Potency [10] | Potency [12] | Potency [14] | outcome [15] | Potency [16] | Potency [17] | Potency [18] | Potency [19]

CCC(C)C1N=C(C)C(C)S1 (configuration not stated)
inactive: Potency [1] | Potency [20] | max response [4] 6.11% | Potency [5] | Potency [6] | Potency [7] | Potency [8] | Potency [9] | Potency [10] | Potency [11] | Potency [12] | Potency [13] | Potency [14] | Potency [16] | Potency [17] | Potency [18] | Potency [19]

O=C(Nc1ccc2c(c1)Cc1ccccc1-2)C(F)(F)F
inactive: Potency [1] | Potency [20] | outcome [3] | Potency [5] | Potency [6] | Potency [7] | Potency [8] | Potency [10] | Potency [11] | Potency [12] | Potency [13] | Potency [14] | outcome [15] | Potency [17] | Potency [18] | Potency [19]

CCN(CCCCOC(=O)c1ccc(OC)c(OC)c1)C(C)Cc1ccc(OC)cc1 (configuration not stated)
inactive: Potency [1] | Potency [20] | outcome [3] | Potency [5] | Potency [6] | Potency [7] | Potency [10] | Potency [11] | Potency [12] | Potency [14] | Potency [18] | Potency [19]

Cc1c(Cl)cccc1[N+](=O)[O-]
inactive: Potency [1] | Potency [20] | outcome [3] | Potency [5] | Potency [6] | Potency [7] | Potency [8] | Potency [9] | Potency [11] | Potency [12] | Potency [13] | Potency [14] | outcome [15] | Potency [17] | Potency [18] | Potency [19]

O=C(O)c1ccncc1
inactive: Potency [1] | Potency [2] | outcome [3] | max response [4] 9.67% | Potency [5] | Potency [6] | Potency [7] | Potency [8] | Potency [9] | Potency [10] | Potency [11] | Potency [12] | Potency [13] | Potency [14] | outcome [15] | Potency [16] | Potency [17] | Potency [18] | Potency [19]

NC(=O)c1ccccc1C(N)=O
active: Potency [20] 49.2 µM | Potency [5] 49.2 µM | Potency [6] 55.2 µM | Potency [8] 55.2 µM | Potency [9] 49.2 µM | Potency [11] 49.2 µM | Potency [12] 49.2 µM | Potency [13] 55.2 µM | Potency [14] 49.2 µM | Potency [18] 49.2 µM
inactive: Potency [1] | outcome [3] | Potency [7] | Potency [10] | outcome [15] | Potency [19]
